# Laboratory results as given in PubChem BioAssay (NCATS).
# Inconclusive results are not listed. Calls of active or inactive are those of the source. Calls come from the whole dose curve; as a rule, active = well fitted curve in the direction sought with a large enough effect; inconclusive = small, poorly fitted or top-dose-only effect, or another doubt; inactive = no such curve, though single readings can be large; an effect the other way counts as inactive or inconclusive.
# Experiments:
# [1] = Quantitative High-Throughput drug screen in 47 multiple myeloma cell lines against the NCATS MIPE library collection: FR4_PLB cell viability assay (AID 1918924; note: nearly all actives have a fitted effect of over 35% in size)
# In short: (§1)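 Myeloma cell lines, 500 cells per well, exposed to MIPE 4.0 library compounds for 48 h at 37C, 5% CO2. Viability from ATP by CellTiter-Glo luminescence; normalised to DMSO (100%) and media-only (0%) wells.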
# [2] = Quantitative High-Throughput drug screen in 47 multiple myeloma cell lines against the NCATS MIPE library collection: Delta47_JCRB cell viability assay (AID 1918925; note: nearly all actives have a fitted effect of over 45% in size)
# In short: (§2)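 Relative luminescence from CellTiter-Glo served as the viability signal, referenced to DMSO-treated (100%) and cell-free medium (0%) controls. Treatment lasted 48 hours at 37C with 500 cells per well.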
# [3] = Quantitative High-Throughput drug screen in 47 multiple myeloma cell lines against the NCATS MIPE library collection: EJM_DSMZ cell viability assay (AID 1918926; note: nearly all actives have a fitted effect of over 30% in size)
# In short: as §2
# [4] = Quantitative High-Throughput drug screen in 47 multiple myeloma cell lines against the NCATS MIPE library collection: AMO1_DSMZ cell viability assay (AID 1918927; note: nearly all actives have a fitted effect of over 30% in size)
# In short: as §2
# [5] = Quantitative High-Throughput drug screen in 47 multiple myeloma cell lines against the NCATS MIPE library collection: ARP1_JJKsccF8 cell viability assay (AID 1918928; note: nearly all actives have a fitted effect of over 40% in size)
# In short: (§3)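 Myeloma cells, 500 per well, were exposed to MIPE 4.0 drugs by pin transfer for 48 h at 37 °C, 5% CO2. Viability was read as ATP luminescence with CellTiter-Glo, normalised to DMSO-only (100%) and medium-only (0%) wells.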
# [6] = Quantitative High-Throughput drug screen in 47 multiple myeloma cell lines against the NCATS MIPE library collection: ARD_JJKsccE7 cell viability assay (AID 1918929)
# In short: as §2
# [7] = Quantitative High-Throughput drug screen in 47 multiple myeloma cell lines against the NCATS MIPE library collection: Karpas620_DSMZ cell viability assay (AID 1918959); note: nearly all actives have a fitted effect of over 30% in size
# In short: as §1
# [8] = Quantitative High-Throughput drug screen in 47 multiple myeloma cell lines against the NCATS MIPE library collection: KMM1_JCRB cell viability assay (AID 1918960); note: nearly all actives have a fitted effect of over 30% in size
# In short: as §3
# [9] = Quantitative High-Throughput drug screen in 47 multiple myeloma cell lines against the NCATS MIPE library collection: Karpas417_ECACC cell viability assay (AID 1918961); conditions: Karpas417 myeloma viability, CellTiter-Glo ATP luminescence, 48 h; viability (% of DMSO): at 45.8 µM (top of the series)
# In short: as §1
# [10] = Quantitative High-Throughput drug screen in 47 multiple myeloma cell lines against the NCATS MIPE library collection: KHM11_PLB cell viability assay (AID 1918962); note: nearly all actives have a fitted effect of over 35% in size
# In short: as §1
# [11] = Quantitative High-Throughput drug screen in 47 multiple myeloma cell lines against the NCATS MIPE library collection: JIM3_ECACC cell viability assay (AID 1918963; note: nearly all actives have a fitted effect of over 35% in size)
# In short: as §1
# [12] = Quantitative High-Throughput drug screen in 47 multiple myeloma cell lines against the NCATS MIPE library collection: JIM1_ECACC cell viability assay (AID 1918964)
# In short: as §2
# [13] = Quantitative High-Throughput drug screen in 47 multiple myeloma cell lines against the NCATS MIPE library collection: INA6_PLB cell viability assay (AID 1918965; note: nearly all actives have a fitted effect of over 55% in size)
# In short: as §1
# [14] = Quantitative High-Throughput drug screen in 47 multiple myeloma cell lines against the NCATS MIPE library collection: Karpas25_ECACC cell viability assay (AID 1918968; note: nearly all actives have a fitted effect of over 35% in size)
# In short: as §2
# [15] = Quantitative High-Throughput drug screen in 47 multiple myeloma cell lines against the NCATS MIPE library collection: KMS27_JCRB cell viability assay (AID 1918970); note: nearly all actives have a fitted effect of over 30% in size
# In short: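 CellTiter-Glo luminescence after 48 h drug exposure at 37 °C; 500 cells/well, 1536-well format, pin-tool compound addition; DMSO = 100%, media-only = 0% viability.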
# [16] = Quantitative High-Throughput drug screen in 47 multiple myeloma cell lines against the NCATS MIPE library collection: KMS12BM_JCRB cell viability assay (AID 1918971); note: nearly all actives have a fitted effect of over 35% in size
# In short: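 Viability readout: CellTiter-Glo luminescence following 5 min room-temperature incubation with reagent. Prior exposure: 48 h, 37C, humidified 5% CO2, 500 cells per well.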
# [17] = Quantitative High-Throughput drug screen in 47 multiple myeloma cell lines against the NCATS MIPE library collection: KMS12PE_JCRB cell viability assay (AID 1918972); note: nearly all actives have a fitted effect of over 30% in size
# In short: as §1
# [18] = Quantitative High-Throughput drug screen in 47 multiple myeloma cell lines against the NCATS MIPE library collection: KMS20_JCRB cell viability assay (AID 1918973); note: nearly all actives have a fitted effect of over 45% in size
# In short: as §2
# [19] = Quantitative High-Throughput drug screen in 47 multiple myeloma cell lines against the NCATS MIPE library collection: H1112_PLB cell viability assay (AID 1918967; note: nearly all actives have a fitted effect of over 30% in size)
# In short: as §2
# [20] = Quantitative High-Throughput drug screen in 47 multiple myeloma cell lines against the NCATS MIPE library collection: JJN3_DSMZ cell viability assay (AID 1918966; note: nearly all actives have a fitted effect of over 50% in size)
# In short: as §2
# Potency is the fitted concentration of half-maximal effect.
SMILES,Potency [1],Potency [2],Potency [3],Potency [4],Potency [5],Potency [6],Potency [7],Potency [8],Potency [9],Potency [10],Potency [11],Potency [12],Potency [13],Potency [14],Potency [15],Potency [16],Potency [17],Potency [18],Potency [19],Potency [20]
NS(=O)(=O)c1cccc2c1C(=O)c1cccc(O)c1C2=O,935 nM (active),418 nM (active),935 nM (active),166 nM (active),332 nM (active),264 nM (active),148 nM (active),264 nM (active),148 nM (active),662 nM (active),187 nM (active),209 nM (active),148 nM (active),132 nM (active),209 nM (active),1050 nM (active),264 nM (active),132 nM (active),–,–
NC(=O)c1ccc2nc(-c3ccc(Oc4ccc(Cl)cc4)cc3)[nH]c2c1,166 nM (active),26.4 nM (active),inactive,1480 nM (active),–,5900 nM (active),–,469 nM (active),187 nM (active),8.3 nM (active),105 nM (active),–,20.9 nM (active),4690 nM (active),–,–,9350 nM (active),5260 nM (active),inactive,–
CC=CC(=O)N(CC)c1ccccc1C,inactive,inactive,inactive,inactive,5260 nM (active),inactive,inactive,inactive,–,inactive,inactive,inactive,inactive,inactive,inactive,inactive,inactive,inactive,inactive,–
CN(C)c1cc(NC(=O)CNC(C)(C)C)c(O)c2c1C[C@@H]1C[C@H]3[C@H](N(C)C)C(=O)C(C(N)=O)=C(O)[C@@]3(O)C(=O)C1=C2O,inactive,inactive,inactive,inactive,inactive,inactive,inactive,inactive,inactive,inactive,inactive,–,inactive,–,inactive,inactive,inactive,–,inactive,–
C[C@]12CCC3c4ccc(O)cc4CCC3C1CCC2=O (some centres undefined),1870 nM (active),inactive,inactive,833 nM (active),–,inactive,inactive,inactive,–,inactive,inactive,–,–,–,inactive,20900 nM (active),inactive,–,inactive,–
Oc1ccc(C2=Cc3ccc(O)cc3OC2)cc1,1320 nM (active),833 nM (active),2350 nM (active),2640 nM (active),4180 nM (active),–,–,2640 nM (active),2640 nM (active),5260 nM (active),–,3320 nM (active),662 nM (active),1480 nM (active),2090 nM (active),2960 nM (active),–,3320 nM (active),–,1480 nM (active)
NS(=O)(=O)c1ccc(NC2=CC(=O)c3ccccc3C2=O)cc1,2960 nM (active),18700 nM (active),inactive,590 nM (active),2640 nM (active),–,1660 nM (active),–,–,–,18700 nM (active),–,11800 nM (active),833 nM (active),1320 nM (active),inactive,526 nM (active),–,–,–
CC1(C)S[C@H]2[C@H](NC(=O)[C@@H](N)c3ccc(O)cc3)C(=O)N2[C@@H]1C(=O)O,inactive,inactive,inactive,2350 nM (active),20900 nM (active),–,14800 nM (active),2090 nM (active),1660 nM (active),–,inactive,7430 nM (active),20900 nM (active),4690 nM (active),935 nM (active),–,4180 nM (active),–,–,–
O=C1C(Cl)=C(NCCN2CCOCC2)C(=O)c2ncccc21,6620 nM (active),7430 nM (active),7430 nM (active),2960 nM (active),4690 nM (active),5260 nM (active),1480 nM (active),3320 nM (active),3320 nM (active),9350 nM (active),8330 nM (active),2960 nM (active),2960 nM (active),2640 nM (active),2640 nM (active),2960 nM (active),3320 nM (active),4690 nM (active),11800 nM (active),3720 nM (active)
CC1(C)CCC2=C(O1)c1ccccc1C(=O)C2=O,20900 nM (active),16600 nM (active),20900 nM (active),4690 nM (active),–,inactive,2960 nM (active),–,–,–,18700 nM (active),–,20900 nM (active),5900 nM (active),3320 nM (active),20900 nM (active),5900 nM (active),18700 nM (active),–,–
Cc1nc(N)sc1-c1ccnc(Nc2ccc(N3CCOCC3)cc2)n1,14800 nM (active),10500 nM (active),18700 nM (active),2640 nM (active),–,5260 nM (active),20900 nM (active),4690 nM (active),–,6620 nM (active),14800 nM (active),–,1480 nM (active),5900 nM (active),6620 nM (active),14800 nM (active),2640 nM (active),7430 nM (active),16600 nM (active),–
